Source: PubChem (several laboratories)
pCIP destab = p/CIP protein destabilization; Q05BA5; F442A p/CIP-EGFP cells, EGFP fluorescence, 16 h; decrease of EGFP signal, % at 10 µM; 290,000 compounds, 0.01% hits; AID 1984;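 active = EGFP signal decrease of at least 30% at 10 µM or well 3 SD below plate mean, unless failing retest; inactive = the rest, including hits failing retest or dose response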
GPR7 antag = human neuropeptides B/W receptor 1 antagonism; P48145; GPR7-expressing cells, fluorescence antagonist assay; inhibition, % at 4.4 µM; 290,000 compounds, 1.1% hits; in the data active = inhibition above about 16%, passing the limit was not always enough;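 note: cells stimulated with the agonist NPW; 0% = agonist with vehicle and 100% = vehicle without agonist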
JMJD2C inh = inhibitors of human GASC-1 (JMJD2C) demethylase. Q9H3R0. GST-JMJD2C(1-420) H3K9me3 demethylation, DELFIA europium. inhibition, % at 2.35 µM. 330,000 compounds, 0.069% hits. AID 2099;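 active = more than half of a compound's replicate wells show inhibition beyond 50%, single wells judged on their own value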;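 note: signal counts dimethyl H3K9 product captured on neutravidin plate; 0% = median of DMSO wells and 100% = 0.3 times that DMSO median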
VLA-4 inh = inhibition in a human VLA-4 binding assay | VLA-4 expressing cells, ligand binding flow cytometry | inhibition, % (about 7 µM as worked out from the volumes in the protocol) | 330,000 compounds, 0.2% hits | AID 2557; in the data active = inhibition above about 50%
GPR7 antag conf = human GPR7 antagonism, confirmation assay; 2,400 compounds, 52% hits; shares compounds with GPR7 antag; AID 1952; GPR7-expressing cells, calcium fluorescence antagonist mode; inhibition, % at 4.4 µM; in the data active = inhibition above about 24%;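 note: stimulated with the GPR7 agonist NPW; 0% = agonist plus vehicle and 100% = vehicle alone without agonist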
MCHR1 antag = antagonizes human MCHR1, a GPR7 antagonist counter-screen. shares compounds with GPR7 antag. MCHR1-expressing cells, fluorescence antagonist assay. inhibition, % at 4.4 µM. 2,400 compounds, 62% hits. AID 2148; in the data active = inhibition above about 22%;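 note: 0% = vehicle with agonist and 100% = vehicle without agonist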
Active calls of the source: *. Rows were chosen to be rich in hits. Some 1.2% of all compounds tested hit in one or more screens of this group.

How did CCC(=O)N1CCN(c2ccccc2NC(=O)Cc2ccccc2)CC1 do in these assays?
pCIP destab: 2.5; GPR7 antag: 22.3*; JMJD2C inh: 20.9; VLA-4 inh: 16.6; GPR7 antag conf: 15.3; MCHR1 antag: 22.0*

Results for CCOC(=O)C1CCN(S(=O)(=O)c2ccc(CC)cc2)CC1 ?
pCIP destab: 1.9; GPR7 antag: 21.1*; JMJD2C inh: 2.1; VLA-4 inh: -6.4; GPR7 antag conf: 15.6; MCHR1 antag: 24.8*

What do the screens show for `C/C(=N\Nc1nc(C)c(C)s1)c1ccc([N+](=O)[O-])cc1`?
pCIP destab: -2.2; GPR7 antag: -5.1; JMJD2C inh: 2.7; VLA-4 inh: -27.1

What do the screens show for `COc1ccc2c(c1)C(C)CC(C)(C)N2C(=O)CSc1nc2ccccc2s1` (stereo not drawn)?
pCIP destab: 2.2; GPR7 antag: 22.1*; JMJD2C inh: -21.6; VLA-4 inh: 11.7; GPR7 antag conf: 25.5*; MCHR1 antag: 53.9*

How did C=CCOC(=O)Nc1snnc1C do in these assays?
pCIP destab: -6.1; GPR7 antag: -3.7; JMJD2C inh: 10.1; VLA-4 inh: -5.8

Results for CCc1ccc(CSc2nccn2-c2ccccc2)cc1 ?
pCIP destab: -13.3; GPR7 antag: 26.9*; JMJD2C inh: 6.4; VLA-4 inh: -0.8; GPR7 antag conf: -8.6; MCHR1 antag: 40.5*

Results for Cc1cccnc1CN1CCN(Cc2nc(C(c3ccccc3)c3ccccc3)no2)CC1 ?
pCIP destab: 11.6; GPR7 antag: -15.4; JMJD2C inh: -1.1; VLA-4 inh: 1.0

Results for Cc1cccc2c1NC(=O)C2(c1ccc(O)cc1)c1ccc(O)cc1 ?
pCIP destab: -7.8; GPR7 antag: 67.0*; JMJD2C inh: -1.6; VLA-4 inh: 3.4; GPR7 antag conf: 78.7*; MCHR1 antag: 49.2*

How did CCN(C[C@H]1N[C@@](CC)(C(=O)OC)[C@H]2C(=O)N(Cc3ccccc3)C(=O)[C@@H]12)C(=O)c1ccccc1 do in these assays?
VLA-4 inh: -7.6

How did CN(C1CCCCC1)S(=O)(=O)c1ccc(C(=O)N2CCN(c3nc4ccccc4s3)CC2)cc1 do in these assays?
pCIP destab: 4.9; GPR7 antag: 22.3*; JMJD2C inh: -4.4; VLA-4 inh: 20.8; GPR7 antag conf: 16.6; MCHR1 antag: 44.2*

How did COC(=O)[C@]1(C)N[C@H](CN(C)S(=O)(=O)c2ccc(C(F)(F)F)cc2)[C@@H]2C(=O)N(C)C(=O)[C@@H]21 do in these assays?
VLA-4 inh: -2.5

Results for CCc1ccc(S(=O)(=O)N2CCN(c3ncccn3)CC2)cc1 ?
pCIP destab: 2.2; GPR7 antag: 25.6*; JMJD2C inh: -1.2; VLA-4 inh: -3.9; GPR7 antag conf: 16.0; MCHR1 antag: 14.8

What do the screens show for `Cc1noc(C)c1CSc1nnc(-c2ccccc2)o1`?
pCIP destab: -16.4; GPR7 antag: 23.0*; JMJD2C inh: -21.9; VLA-4 inh: -5.0; GPR7 antag conf: 31.3*; MCHR1 antag: 21.6*

Results for CC(C(=O)N1CCc2ccccc2C1)N1C(=O)c2ccccc2C1=O (stereo not drawn) ?
pCIP destab: -3.1; GPR7 antag: -5.5; JMJD2C inh: -0.3; VLA-4 inh: 3.1

Results for COc1ccccc1C(=O)Nc1ccc2c(C)cc(=O)oc2c1 ?
pCIP destab: 0.1; GPR7 antag: 42.0*; JMJD2C inh: -9.7; VLA-4 inh: 33.3; GPR7 antag conf: 13.7; MCHR1 antag: 10.5

Results for CC(C(=O)NCCCc1ccccc1)c1ccc([N+](=O)[O-])cc1 (stereo not drawn) ?
pCIP destab: -4.9; GPR7 antag: 21.6*; JMJD2C inh: inactive; VLA-4 inh: -1.4; GPR7 antag conf: 33.4*; MCHR1 antag: 58.4*

How did CC(=O)c1sccc1NC(=O)CC(C)(C)CC(=O)O do in these assays?
pCIP destab: -14.3; GPR7 antag: -6.5; JMJD2C inh: -34.6; VLA-4 inh: -3.5

Results for Cc1ccc2c(COC(=O)C3CSC4(C)CCC(=O)N34)cc(=O)oc2c1C (stereo not drawn) ?
JMJD2C inh: 3.3; VLA-4 inh: -15.1

Results for COc1ccc(-c2nc3ccccc3n2Cc2ccccc2)cc1 ?
pCIP destab: -14.5; GPR7 antag: 4.2; JMJD2C inh: 3.5; VLA-4 inh: 8.4

Results for CC(C)(C)c1cc(CN2CCCCC2)cc(C(C)(C)C)c1O ?
pCIP destab: -0.6; GPR7 antag: 22.8*; JMJD2C inh: 16.5; VLA-4 inh: -5.8; GPR7 antag conf: 15.8; MCHR1 antag: 29.4*

Results for O=C(Nc1cccc(Br)c1)c1cc2ccccc2o1 ?
pCIP destab: 4.6; GPR7 antag: -11.7; JMJD2C inh: -10.5; VLA-4 inh: 5.9

How did O=C1C2C3c4ccccc4C(c4ccccc43)C2c2nc3ccccc3n21 (stereo not drawn) do in these assays?
pCIP destab: 4.4; GPR7 antag: 22.1*; JMJD2C inh: 12.7; VLA-4 inh: 3.0; GPR7 antag conf: 7.8; MCHR1 antag: 31.7*

What do the screens show for `CCC(c1nnnn1Cc1ccco1)N1CCN(c2cc(Cl)ccc2C)CC1` (stereo not drawn)?
pCIP destab: -9.3; GPR7 antag: 23.4*; JMJD2C inh: -8.9; VLA-4 inh: 4.1; GPR7 antag conf: 30.3*; MCHR1 antag: 52.0*

Results for CCOc1ncccc1C(=O)Nc1ccc2c(C)cc(=O)oc2c1 ?
pCIP destab: -7.7; GPR7 antag: -12.1; JMJD2C inh: -0.4; VLA-4 inh: 1.7

Results for O=c1[nH]nc(-c2ccc(F)cc2)cc1Cc1ccccc1 ?
pCIP destab: -7.3; GPR7 antag: -15.2; JMJD2C inh: -17.0; VLA-4 inh: 4.2

How did CC1(C)CSC(=NCc2ccccc2)N1C(=O)c1cccc([N+](=O)[O-])c1 do in these assays?
pCIP destab: -2.6; GPR7 antag: 71.1*; JMJD2C inh: 13.4; VLA-4 inh: -2.9; GPR7 antag conf: 75.3*; MCHR1 antag: 82.3*

How did COc1cccc(CNCCc2c[nH]c3ccccc23)c1OCc1ccc(F)cc1 do in these assays?
pCIP destab: -13.1; GPR7 antag: 25.2*; JMJD2C inh: -16.8; VLA-4 inh: 9.1; GPR7 antag conf: 45.8*; MCHR1 antag: 65.4*

Results for CCN(CC(=O)Nc1c(F)cccc1F)C(=O)c1ccc2c(c1)OCCO2 ?
JMJD2C inh: -16.2; VLA-4 inh: 14.7
